Nrf2 inh – blocks Nrf2 signaling; A549 ARE-Fluc reporter, luciferase luminescence, 18-24 h; Potency, µM (highest dose often 46 µM), usual class: inhibitors; 360,000 compounds, 2.1% hits; further: nearly all actives have a fitted effect of over 60% in size
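Quantitative HTS in A549 cells stably bearing an antioxidant response element-firefly luciferase construct. Inhibition of Nrf2-driven transcription was scored by luminescence after 18-24 h of compound exposure at 37 °C.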
Nrf2 ARE act – activators of Nrf2 (ARE) signaling. 410,000 compounds, 0.31% hits. AREc32 ARE-luciferase reporter (MCF7-derived line), luminescence, 24 h. Potency, µM (doses to about 46.1 µM), usual class: activators; further: nearly all actives have a fitted effect of over 65% in size
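AREc32 cells carrying an ARE-driven firefly luciferase, 1000 cells/well in OPTI-MEM with 5% FBS, dosed after overnight attachment and incubated 24 hr at 37 deg C. Steady-Glo luminescence read after 30 min at RT.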
A549 viability – counter-screen for Nrf2 inhibitors: cytotoxicity in A549 cells. 390,000 compounds, 0.16% hits. A549 ARE-Fluc cells, CellTiter-Fluor viability, 18-24 h. Potency, µM (highest dose often 46 µM), actives largely listed as inhibitors. AID 504648
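Cytotoxicity counterscreen: CellTiter-Fluor fluorescence was measured in A549 ARE_Fluc cells after 18-24 h of compound exposure in a concentration series. The subsequent BugLite luminescent read reports ARE-luciferase activity.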
HepG2 tox – kills HepG2 cells in TGF-b inhibitor counter-screen; HepG2 CAGA-GFP viability, ATP luminescence, 18 h; Potency, µM (titrated, usually from 46.1 µM), usual class: cytotoxic; 410,000 compounds, 0.76% hits
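CellTiter-Glo luminescence gave cytotoxicity after 18 hours at 37 degrees C. The cells were HepG2 CAGA-GFP in 1% FBS DMEM, stimulated with 500 pg/mL TGF-beta after compound addition. %Activity was normalised to no-cell wells (complete cell-killing) and DMSO (no toxicity), and curves were fitted and classified.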
TGFb SMAD3 inh – inhibitors of TGF-b signaling | HepG2 CAGA-GFP TGF-b/SMAD3 reporter, GFP fluorescence, 18 h; TGF-beta stimulated, 500 pg/mL final | Potency, µM (doses to about 46.1 µM), actives largely listed as inhibitors | 410,000 compounds, 1.2% hits; further: nearly all actives have a fitted effect of over 65% in size
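GFP signal (ex488/em500-530) from TGF-beta-stimulated HEPG2 CAGA-GFP cells, 500 pg/mL final, 18 h at 37 degrees C in DMEM plus 1% FBS, normalized to unstimulated and DMSO-stimulated controls.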
Numbers stand for hits; 0 = inactive; ? = inconclusive; - = no result shown. Only some compounds are listed: those with a hit (about 3.6% of all), similar ones and a draw of the others. The call rests on the fitted dose curve; in most records, active means well fitted curve in the direction sought with a large enough effect; inconclusive means small, poorly fitted or top-dose-only effect, or another doubt; inactive means no such curve, though single readings can be large; an effect the other way counts as inactive or inconclusive.

SMILES | Nrf2 inh | Nrf2 ARE act | A549 viability | HepG2 tox | TGFb SMAD3 inh
COc1ccccc1N=Nc1ccc(N)c(C)c1 | 0 | 0 | ? | 0 | 0
CC/C(=N\NC(N)=O)c1c(O)[nH]c(=O)[nH]c1=O | 0 | 0 | 0 | 0 | ?
CCOc1ccc(CCNC(=O)c2ccc(-n3c(C)cc4c3CCCC4)cc2)cc1OCC | 0 | ? | 0 | 0 | 0
O=c1[nH]c(=O)n(CCC2=CCCCC2)c(O)c1/C=N/Nc1ccccc1 | 23µM | 0 | 0 | 0 | 0
CC(C)c1ccc(NC(=O)Cn2c(=O)oc3cc(S(=O)(=O)N4CCCC4)ccc32)cc1 | 21µM | 0 | 0 | 0 | 0
COc1cc2c3cc1Oc1c(OC)c(OC)cc4c1[C@H](Cc1ccc(cc1)Oc1cc(ccc1O)C[C@H]3N(C)CC2)N(C)CC4 | 0 | 0 | 13µM | 0 | ?
O=[N+]([O-])c1ccc(Sc2nc3ccccc3o2)c([N+](=O)[O-])c1 | 0 | 0 | 0 | 13µM | ?
CC(C)n1c(=O)c(C=Nc2cccc([N+](=O)[O-])c2)c(O)n(CCc2ccccc2)c1=O | 0 | 11µM | 0 | 0 | 0
COc1cc2c3c(c1OC)Oc1ccc(cc1)C[C@H]1c4c(cc(OC)c(OC)c4Oc4ccc(cc4)C[C@@H]3N(C)CC2)CCN1C | 0 | 0 | 0 | 0 | 0
O=C(CCc1nnc2ccc(NCc3ccccc3)nn12)N1CCC2(CC1)OCCO2 | 0 | 0 | 0 | 0 | 0
Oc1cc(Cl)c(Cl)c(Cl)c1Cl | 0 | 0 | 0 | 0 | ?
C[C@@H]1O[C@@H](O[C@H]2C[C@@H](O)[C@]3(CO)[C@H]4[C@H](O)C[C@]5(C)[C@@H](C6=CC(=O)OC6)CC[C@]5(O)[C@@H]4CC[C@]3(O)C2)[C@H](O)[C@H](O)[C@H]1O | 0.0058µM | 0 | ? | 0 | 0.71µM
COc1ccc(C(c2nnnn2-c2c(C)cccc2C)N2CCC(n3c(=O)[nH]c4ccccc43)CC2)cc1 (stereo not given) | - | 0 | - | 0 | ?
Cn1c(=O)oc2cc(S(=O)(=O)CCC(=O)N3CCN(c4ccccc4)CC3)ccc21 | ? | 0 | 0 | 0 | 0
COc1cc2c3cc1Oc1cc(ccc1O)C[C@@H]1c4c(cc(OC)c(O)c4Oc4cccc(c4)C[C@@H]3N(C)CC2)CC[N+]1(C)C | 0 | 0 | 0 | 0 | 0
C=CCc1ccc(OC(=O)NC2CCCCC2)c(OC)c1 | ? | 0 | 0 | 0 | 0
COC(=O)C1=C(c2ccc(OC)c(OC)c2)C[C@@H]2CC[C@H]1N2C(=O)NCCO | 0 | 0 | 0 | 0 | ?
CNS(=O)(=O)c1ccc(N=Cc2c(O)n(-c3cccc(C)c3)c(=O)[nH]c2=O)cc1 | 0 | 0 | 0 | 0 | 0
CC1OC(OC2C(O)CC(OC3C(O)CC(OC4CCC5(C)C(CCC6C5CCC5(C)C(C7=CC(=O)OC7)C(O)CC65O)C4)OC3C)OC2C)CC(O)C1O (stereo not given) | 0.092µM | 0 | ? | 0 | ?
C[C@H]1O[C@@H](O[C@H]2[C@@H](O)C[C@H](O[C@H]3[C@@H](O)C[C@H](O[C@H]4CC[C@@]5(C)[C@H](CC[C@@H]6[C@@H]5CC[C@]5(C)[C@@H](C7=CC(=O)OC7)CC[C@]65O)C4)O[C@@H]3C)O[C@@H]2C)C[C@H](O)[C@@H]1O | 0.016µM | 0 | ? | 0 | 1.3µM
C[C@]12CCC3C(CC[C@H]4C[C@H](O)CC[C@]34C)C1C[C@@H](O)[C@H]2O (stereo not given in full) | 0 | 0 | 0 | 14µM | 0
COc1ccc2cc1Oc1ccc(cc1)C[C@H]1c3cc(c(OC)cc3CCN1C)Oc1c(OC)c(OC)cc3c1[C@H](C2)N(C)CC3 | ? | 0 | 6.5µM | 0 | ?
CCOc1ccc(CCNC(=O)c2cc3c(-c4ccc(OC)c(OC)c4)nn(C)c3s2)cc1OCC | 13µM | 0 | 0 | 0 | 0
CN(C)C(Cc1ccc(C#N)cc1)C(=O)c1ccccc1 (stereo not given) | 0 | 0 | 0 | 0 | 0
c1nc2nc3c(c(N4CCNCC4)n2n1)CCCC3 | 0 | 0 | 0 | 0 | 0
SMILES | Nrf2 inh | Nrf2 ARE act | A549 viability | HepG2 tox | TGFb SMAD3 inh
O=C1Nc2ccccc2/C1=C/c1nc2ccccc2c(=O)n1-c1ccc(O)cc1 | ? | 0 | ? | 0 | 0
COc1ccccc1-n1c(-c2ccc(C)cc2)nc2ccccc2c1=O | ? | 0 | 0 | 0 | 0
Cc1c(N=Cc2c(O)n(Cc3ccccc3)c(=O)[nH]c2=O)c(=O)n(-c2ccccc2)n1C | 0 | 0 | 0 | 0 | 0
Nc1cnn(-c2ccccc2)c(=O)c1Cl | 0 | 0 | 0 | 0 | 0
Nc1ccccc1C(=O)OCC(=O)N1CCc2ccccc21 | ? | 0 | 0 | 0 | 0
CC(C)n1c(=O)c(C=Nc2ccc(S(N)(=O)=O)cc2)c(O)n(Cc2ccco2)c1=O | 0 | 0 | 0 | 0 | 0
Cc1ccccc1-n1c(O)c(/C=N/c2nccs2)c(=O)[nH]c1=O | 0 | 0 | 0 | 0 | 0
O=C(c1cc(Cl)cc(Cl)c1)N1Cc2ccccc2-n2nncc2C1 | - | 0 | - | 0 | 0
COc1cc2c3cc1Oc1cc(ccc1O)C[C@@H]1c4c(cc(OC)c(O)c4Oc4ccc(cc4)C[C@H]3N(C)CC2)CCN1C | 0 | 0 | 8.2µM | 0 | 0
COC1=C(C)C(=O)c2c(c(COC(N)=O)c3n2C[C@@H]2[C@@H]3N2C)C1=O (stereo not given in full) | - | - | - | 7.1µM | 4.5µM
N#CSCC(=O)N1c2ccccc2CCc2ccccc21 | 0 | 0 | 0 | 0 | 25µM
COc1cc(OC)c(NS(=O)(=O)c2cc(-c3cnc(C4CC4)o3)ccc2C)cc1Cl | - | 0 | 0 | 0 | ?
C=CCn1c(O)c(C(C)=Nc2ccc(C(=O)OCC)cc2)c(=O)[nH]c1=O | 0 | 0 | 0 | 0 | 0
COc1cccc(N2CCN(c3c4c(nc5nncn35)CCC4)CC2)c1 | 16µM | 0 | 0 | 0 | -
CCOC(=O)c1cccc(-[n+]2c(-c3ccccc3)cc(-c3ccccc3)cc2-c2ccccc2)c1 | ? | 0 | 0 | 0 | ?
Cc1c(Cl)ccc2sc(N3CCN(C(=O)CCS(=O)(=O)c4ccc(F)cc4)CC3)nc12 | - | 0 | 0 | 0 | 8.9µM
Cc1oc(-c2ccc(Cl)cc2)nc1CN1CCC(C(=O)NCCCN2CCN(c3cccc(Cl)c3)CC2)CC1 | ? | 0 | 0 | 0 | 16µM
CCOC(=O)C1=C(CN2CCN(c3ccc(C)cc3C)CC2)NC(=O)NC1c1ccc(OC)cc1 (stereo not given) | 15µM | 0 | 0 | 0 | 0
COc1ccc(-c2cc(=NCC(=O)O)c3ccccc3o2)cc1 | ? | 0 | 0 | 0 | 0
O=c1[nH]c(=O)n(CCC2=CCCCC2)c(O)c1/C=N/Nc1cccc2ccccc12 | 0 | 0 | 0 | 0 | 0
CC(Cc1ccccc1)NC(=O)C(c1ccc(N)cc1)c1ccc(N)cc1 (stereo not given) | 0 | 0 | ? | 0 | 0

Bioassay records from PubChem BioAssay.
